HTT ATP protect = protects HTT-Q103 PC12 cells, measured by ATP; PC12 HTT-Q103 induced, cytoprotection, ATP luminescence, 40 h; AID 1471; 0.14% of 230,000 active; Potency, µM (top dose mostly 56.4 µM), without a hit: cytoprotection (ATP increase), most hits filed as activators; further: potency means the concentration at half of the fitted maximal effect; % of control where 0% means no effect; nearly all actives have a fitted effect of over 45% in size
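Compounds added alongside 100 nM tebufenozide, which induces toxic Q103 huntingtin exon 1-GFP in stable PC12 cells; surviving cells quantified by luminescent ATP measurement. Medium: phenol red-free DMEM, 5% equine and 5% calf serum.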
PI4K2A block = blocks human PI4K2A kinase activity. Q9BTU6. purified PI4K2A, ADP-Glo luminescence, 1 h; active compounds read low. activity change, negative = inhibition, % at 76.9 µM. 0.13% of 420,000 active. AID 1346378; in the data active means activity change below about -50%; inconclusive means mostly about -30% to -49%;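 further: -100% = wells without enzyme as full effect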
Target sequence (Q9BTU6 whole entry, looked up): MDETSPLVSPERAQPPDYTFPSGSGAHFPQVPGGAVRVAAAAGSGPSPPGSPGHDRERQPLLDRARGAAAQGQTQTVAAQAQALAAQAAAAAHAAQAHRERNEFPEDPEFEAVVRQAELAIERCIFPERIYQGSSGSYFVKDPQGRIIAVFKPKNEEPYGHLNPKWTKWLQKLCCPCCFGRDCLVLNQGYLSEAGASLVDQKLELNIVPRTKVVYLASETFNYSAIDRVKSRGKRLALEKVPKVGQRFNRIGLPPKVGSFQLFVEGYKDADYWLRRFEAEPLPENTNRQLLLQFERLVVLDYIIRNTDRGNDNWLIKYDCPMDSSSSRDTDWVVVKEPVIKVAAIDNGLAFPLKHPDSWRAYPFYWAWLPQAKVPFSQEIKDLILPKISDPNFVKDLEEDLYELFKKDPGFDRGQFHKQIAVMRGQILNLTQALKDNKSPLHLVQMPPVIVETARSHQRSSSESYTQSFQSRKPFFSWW
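ADP-Glo luminescence measured ADP generated by PI4K2A enzyme (4 ug/mL before mixing) with 1.2 mM PI substrate (pre-mix) and 300 microM ATP (pre-mix). Tris pH7.5 buffer with MgCl2, Triton X-100; 1 h reaction at ambient temperature.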
GALK inh = blocks human galactokinase activity; P51570; Purified GALK, Kinase-Glo residual ATP luminescence; Potency, µM (titrated, usually from 57.5 µM), for inactives: top-dose activity change, negative = inhibition, hits mostly inhibitors; 0.007% of 270,000 active; further: potency means the concentration at half of the fitted maximal effect; on the % scale 0 is the no-effect control and ±100 the full control effect
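Kinase-Glo Plus luminescence measured ATP left after a 1 h room-temperature reaction. The reaction used 5 nM GALK, 100 uM galactose and 35 uM ATP at pH 8.0 (20 mM HEPES, 5 mM MgCl2, 60 mM NaCl, 1 mM DTT, 0.01% BSA).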
HttQ103 aggreg = reduces HttQ103-GFP aggregates in PC12 cells. Potency, µM (titrated, usually from 46.1 µM), for the others: at the top dose activity change, negative = inhibition, actives largely listed as inhibitors. AID 1688. PC12 HttQ103-GFP aggregates, Acumen cytometry, 40 h. 1.1% of 220,000 active; further: potency means the concentration at half of the fitted maximal effect; on the % scale 0 is the no-effect control and ±100 the full control effect; nearly all actives have a fitted effect of over 60% in size
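Aggregates are detected as GFP objects 1–25 µm with signal 6 STDEV over background in lysates of induced PC12 cells. These carry Huntingtin exon 1 with 103 glutamines fused to GFP under an ecdysone promoter; compounds titrated.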
The depositor's hits bear a star; i = inactive; ? = inconclusive; / = not tested or not shown; ! = not active in a repeat; [ ] = dose if it differs, or a comment. The full list was thinned out, with hits kept by preference. Unless noted, the call rests on the fitted dose curve; in most records, active means well fitted curve in the direction sought with a large enough effect; inconclusive means small, poorly fitted or top-dose-only effect, or another doubt; inactive means no such curve, though single readings can be large; an effect the other way counts as inactive or inconclusive.

SMILES | HTT ATP protect | PI4K2A block | GALK inh | HttQ103 aggreg
CC(C)c1nc(N2CCN(C(=O)c3ccco3)CC2)c(C#N)c2c1COC(C)(C)C2 | / | 1.3 | -2.4% | /
CC1=C(/C=C/C(C)=C/C=C/C(C)=C/CO)C(C)(C)CCC1 | 10µM*! | -11.1 | / | -5.0%
COc1ccc(/C=C/C(=O)c2cc(O)ccc2O)cc1 | 5.01µM* | / | / | /
O=[N+]([O-])c1ccc(NCCCN2CCC(C(O)(c3ccccc3)c3ccccc3)CC2)cc1 | / | -5.0 | / | /
CC(C)CCNC(=O)CSc1nc2c(c(=O)[nH]1)CCC2 | / | -1.3 | / | /
COc1ccc(/C=C2/C(=O)N(c3ccccc3)N=C2C)cc1OC | / | -29.9 | 2.8% | /
O=S1(=O)C=CCN1Cc1cn(Cc2cccc(Cl)c2)nn1 | / | 0.8 | / | /
COc1cccc(-c2nn(-c3ccccc3)cc2C(=O)Nc2nccs2)c1 | -46.5% | 10.6 | 0.3% | ?
C[C@H]1C2CC(OC(=O)NCCCc3ccccc3)C(C2)[C@H]2CCCCN21 (stereo partly specified) | / | -4.1 | / | /
Cc1ccc2cc(C3C(C#N)=C(N)Oc4c3ccc3cccnc43)c(=O)[nH]c2c1 (stereo unspecified) | -57.6% | 3.5 | 1.9% | 2.51µM*
CCNc1nc(-c2cc(C)n(Cc3ccco3)c2C)cs1 | 19.3% | -4.9 | -1.5% | 8.8%
Fc1ccc(Nc2nnc(C(F)(F)F)s2)cc1Cl | -3.1%[10 µM] | 3.3 | -2.1% | -12.5%[9.22 µM]
CC(C)(C)c1ccc(-c2nnc(SCC(=O)Nc3ccc(Oc4ccccc4)cc3)n2Cc2ccco2)cc1 | / | -7.5 | / | /
COCCNC(=O)/C(C#N)=C/c1ccc(O)cc1 | -10.0%[10 µM] | -69.3* | 18.8% | -30.5%[9.22 µM]
CSc1ccccc1NC(=O)COc1ccc(Cl)cc1Cl | 15.6%[10 µM] | -9.9 | 1.0% | ?
COc1cc(N/N=C/c2ccc(N(C)C)cc2)ncn1 | -52.1%[10 µM] | -52.9* | -6.5% | 6.5%[9.22 µM]
CC(=O)C1(O)Cc2c(O)c3c(c(O)c2C(OC2CC(N)C(O)C(C)O2)C1)C(=O)c1c(O)cccc1C3=O (stereo unspecified) | -23.6% | / | / | 1µM*
O=C(O)CC(O)CC(O)/C=C/c1c(C2CC2)nc2ccccc2c1-c1ccc(F)cc1 (stereo unspecified) | -254.4% | / | / | -37.8%
COC(=O)N1CC=CC1(C)C(=O)NCC1CC1 (stereo unspecified) | 12.6µM* | / | / | /
c1ccc2c(c1)CCN(c1ncnc3nc[nH]c13)C2 | 27.4%[10 µM] | -5.5 | -1.8% | -18.2%
O=C(c1cc2ccc3cccnc3c2[nH]1)N1CCN(c2ccc(Cl)cc2)CC1 | / | -3.1 | / | /
O=C(O)/C=C1\NC(=O)c2ccccc21 | -1.9% | -0.5 | 5.0% | -6.6%
Cc1ccc(Nc2nc3nonc3[nH]c2=O)cc1Cl | -121.9% | -4.4 | -0.9% | 22.4µM*
CN(C)c1ccc(N=Nc2nc3ccccc3n2C)cc1 | -18.0%[10 µM] | -69.5* | 19.9% | 24.3%[9.22 µM]
CC(C)[C@@H](CO)NC(=O)c1ccc2c3n(nc2c1)-c1ccccc1CO3 | -71.1%[10 µM] | -20.2 | 6.1% | -32.3%[9.22 µM]
SMILES | HTT ATP protect | PI4K2A block | GALK inh | HttQ103 aggreg
Cc1ccc(CSC(Nc2ccc(F)cc2)=C(C#N)C#N)cc1 | -30.1%[10 µM] | 3.8 | -1.4% | 6.31µM*
Cc1ccc(-c2nc(C3CCCN(S(=O)(=O)c4cccs4)C3)no2)cc1 (stereo unspecified) | / | -4.3 | / | /
CC(=O)N/N=C/c1c(C)[nH]n(-c2ccccc2)c1=O | -55.1% | -21.4 | -1.4% | ?
C/C(=C\C(=O)c1ccccc1)Nc1ccc(O)cc1 | -27.2% | -53.6* | 2.7% | 12.7%
O=C(N/N=C/c1cn(-c2ccccc2)nc1-c1cc2ccccc2o1)c1ccncc1 | 10.9%[10 µM] | 2.3 | 1.1% | 10µM*
Cc1ccc(C(=O)O/N=C(\N)c2ccccn2)c(Cl)c1 | / | -70.1* | 14.2% | /
Nc1ccccc1C(=O)NNC1=C(C(=O)C(F)(F)F)CCC1 | 7.1%[10 µM] | 3.7 | -1.7% | -26.2%[9.22 µM]
Cc1ccc(-c2cc(-c3nnc(SCC(=O)N4CCOCC4)n3N)[nH]n2)cc1 | / | 4.0 | / | /
COc1cc2c(cc1OC)CN(C(=O)[C@H](C)N[C@@H](CCc1ccccc1)C(=O)O)[C@H](C(=O)O)C2 | / | -5.3 | / | /
COc1ccc(-c2nc(NC(=O)CSc3nnc(C)s3)ns2)cc1 | 2.1%[1.9 µM] | 1.1 | 0.2% | 11.2µM*

Source: PubChem (National Center for Advancing Translational Sciences (NCATS))
